# Assay results published in PubChem BioAssay (EPA / NIEHS).
# Results filed as inconclusive are left out. Active and inactive are the calls of the source. How the source made its calls: active means hit-call score of the fitted dose curve at least 0.9, where 1 is the maximum; inconclusive means response in the unintended direction; inactive means score below 0.9.
# Molecular target: human Serotonin, 5-Hydroxytryptamine Receptor 5A (5HT5A), HTR5A (gene 3361) (UniProt P47898)
# Assay: NVS_GPCR_h5HT5A: NovaScreen (NVS) G Protein-Coupled Receptor Assay for human Serotonin, 5-Hydroxytryptamine Receptor 5A (5HT5A) (AID 2283251)
# Description: NVS_GPCR_h5HT5A is a biochemical, single-readout assay that uses extracted gene-proteins from HEK293 in a cell-free assay. Measurements were taken 1 hour after chemical dosing in a 96-well plate.NVS_GPCR_h5HT5A is one of one assay component(s) measured or calculated from the NVS_GPCR_h5HT5A assay. It is designed to make measurements of radioligand binding, a form of binding reporter, as detected with scintillation counting signals by Filter-based radiodetection technology.Data from the assay component NVS_GPCR_h5HT5A was analyzed into 1 assay endpoint. This assay endpoint, NVS_GPCR_h5HT5A, was analyzed in the positive analysis fitting direction relative to DMSO as the negative control and baseline of activity. Using a type of binding reporter, loss-of-signal activity can be used to understand changes in the binding as they relate to the gene HTR5A. Furthermore, this assay endpoint can be referred to as a primary readout, because the performed assay has only produced 1 assay endpoint. To generalize the intended target to other relatable targets, this assay endpoint is annotated to the gpcr intended target family, where the subfamily is rhodopsin-like receptor.
# Binding assays used specific radioligands (tritiated, iodinated) with non-radioactive competitive displacement ligands in agonist or antagonist protocols (as indicated) and various reference compounds and inhibitors to titrate specific binding to receptors and transporters. Most enzyme assays (CYPs, kinases, phosphatases, proteases, HDACs) used recombinant protein and specific substrates (fluorescence mostly, some colorimetric and radioactive) and inhibitors, followed by a biochemical separation of substrate and product. All assays for the biochemical HTS were initially run in duplicate at a single concentration (10 uM for CYP450 assays and 25 uM for all others). […] Each assay was run with positive and negative controls, and concurrent controls on every plate. The follow-up (secondary) screen tested active chemical-pairs in concentration series, as well as a few additional assays not tested in the primary screen, some selected negative inactives, and several cases re-run in the concentration series for confirmatory purposes.
# human Serotonin, 5-Hydroxytryptamine Receptor 5A (5HT5A), HTR5A (gene 3361), sequence (P47898 whole entry, looked up): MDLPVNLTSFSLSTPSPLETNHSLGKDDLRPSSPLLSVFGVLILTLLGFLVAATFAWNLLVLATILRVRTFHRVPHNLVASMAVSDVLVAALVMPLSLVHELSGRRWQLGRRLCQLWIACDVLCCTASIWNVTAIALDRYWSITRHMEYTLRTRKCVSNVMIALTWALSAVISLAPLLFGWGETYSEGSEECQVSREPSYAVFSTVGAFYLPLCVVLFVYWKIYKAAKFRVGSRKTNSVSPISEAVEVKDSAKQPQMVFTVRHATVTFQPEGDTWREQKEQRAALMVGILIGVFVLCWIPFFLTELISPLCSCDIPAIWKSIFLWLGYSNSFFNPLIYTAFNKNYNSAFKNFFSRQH
Structure (SMILES),outcome,AC50
CC(Oc1cccc(Cl)c1)C(=O)O (stereo not given),inactive,
CNC(=O)Oc1cccc2c1OC(C)(C)O2,inactive,
C[Si](Cn1cncn1)(c1ccc(F)cc1)c1ccc(F)cc1,,7.85 µM (active)
O=c1ccc(=O)[nH][nH]1,inactive,
O=C(O)c1cc(Oc2ccc(C(F)(F)F)cc2Cl)ccc1[N+](=O)[O-],inactive,
C=C(C)[C@H]1Cc2c(ccc3c2O[C@@H]2COc4cc(OC)c(OC)cc4[C@@H]2C3=O)O1,inactive,
CC(C)[C@H](C(=O)O[C@H](C#N)c1cccc(Oc2ccccc2)c1)c1ccc(Cl)cc1,,6.96 µM (active)
CC(COc1ccc(Oc2ccccc2)cc1)Oc1ccccn1 (stereo not given),inactive,
CCOP(=S)(OCC)Oc1ccc2c(C)c(Cl)c(=O)oc2c1,inactive,
CC[C@H](C)[C@H]1O[C@]2(C=C[C@@H]1C)C[C@@H]1C[C@@H](C/C=C(\C)[C@@H](O[C@H]3C[C@H](OC)[C@@H](O[C@H]4C[C@H](OC)[C@@H](NC)[C@H](C)O4)[C@H](C)O3)[C@@H](C)/C=C/C=C3\CO[C@@H]4[C@H](O)C(C)=C[C@@H](C(=O)O1)[C@]34O)O2,,7.94 µM (active)
